{"source": "PubChem BioAssay AID1571", "about": "(National Center for Advancing Translational Sciences (NCATS), 2009)", "note": "“And” between values parts separate entries of the source, which are not always exact repeats. Equal entries are not always repeated. Records with an inconclusive call do not appear. Where a call stands in place of a potency, no number is given. A number with no mark means an inactive call. The source made the active and inactive calls. Calls come from the whole dose curve; as a rule, active = well fitted curve in the direction sought with a large enough effect; inconclusive = small, poorly fitted or top-dose-only effect, or effect the other way; inactive = flat fitted curve, though single readings scatter."}
{"assay": "Total Fluorescence Confirmation Counterscreen for Inhibitors of the Interaction of Thyroid Hormone Receptor and Steroid Receptor Coregulator 2, Fluorescein Fluoroprobe", "conditions": "TRbeta/SRC2-fluorescein mix, total fluorescence interference; series mostly up to 92.2 µM", "text": "NIH Molecular Libraries Probe Production Network [MLPCN] NIH Chemical Genomics Center [NCGC] MLPCN Grant: DK058080 Assay Provider: R. Kip Guy, St. Jude Children's Research Hospital NCGC Assay Overview: Thyroid receptor (TR) regulates many homeostatic processes including basal metabolism, cardiovascular function, body weight, and lipid trafficking. TR modulators are potential therapeutics for obesity and hyperlipidemias but current thyroid analogs have undesirable side effects, particularly cardiac stimulation. To identify inhibitors that specifically prevent the interaction of TR with the steroid receptor coregulator 2 (SRC2), a fluorescence polarization assay was screened (Arnold et al., 2006). This assay detects interaction of the ligand-binding domain of human TRbeta with a fluorescein labeled SRC2 peptide, corresponding to a 20 amino acid region of the nuclear receptor interaction domain. Total fluorescence (555 nm excitation and 632 nm emission) was measured to identify potential fluorescent and light absorbing compounds. Such compounds may be artifacts that interfere with the fluorescence polarization assay. This assay is a confirmation assay for AID 1479. Arnold, L. A.; Estebanez-Perpina, E.; Togashi, M.; Shelat, A.; Ocasio, C. A.; McReynolds, A. C.; Nguyen, P.; Baxter, J. D.; Fletterick, R. J.; Webb, P.; Guy, R. K. A high-throughput screening method to identify small molecule inhibitors of thyroid hormone receptor coactivator binding. Sci STKE 2006, p 13.\nNCGC Assay Protocol Summary: For screening, 5 uL/well 0.6 uM TRbeta and 20 nM SRC2 Fluorescein in protein buffer (20mM Tris hydrochloride, 100mM NaCl, 10% glycerol, 1mM EDTA, 0.01% NP-40, 1mM DTT, 1uM T3 and 5% DMSO) was dispensed into black solid 1536-well plates (Grenier) using a solenoid-based dispenser. Following transfer of 23 nL compound or DMSO vehicle by a pin tool, the plates were centrifuged 15 s at 1000 RPM and incubated 5 hr at ambient temperature. The plates were read by an Envision (Perkin Elmer) to detect fluorescence polarization of SRC2 Fluorescein (480 nm excitation and 535 nm emission). Data were normalized to unbound (all components except TRbeta) and bound SRC2 Fluorescein controls. Total fluorescence (TF) was calculated as follows: TF = S + 2P where S and P are fluorescence readings in the parallel and perpendicular channels, respectively. In this assay, we provide % activity data for each concentration as well as potencies for the active compounds."}
{"smiles": "O=C(O)C1C2C=CC(O2)C1C(=O)Nc1ccc(S(=O)(=O)N2CCc3ccccc32)cc1", "note": "(stereo not given)", "total fluorescence change, positive = fluorescent": "3.65% [at 11.6 µM]"}
{"smiles": "COc1ccc(C(=O)Oc2ccc(C(c3c(C)[nH][nH]c3=O)c3c(C)[nH][nH]c3=O)cc2OC)cc1", "Potency": "inactive"}
{"smiles": "Cn1c(-c2ccc(=O)[nH]c2)nc2ccccc21", "Potency": "inactive"}
{"smiles": "Nc1c(C(=O)NCc2ccco2)c2nc3ccccc3nc2n1CCc1ccccc1", "Potency": "inactive"}
{"smiles": "O=C(NNc1cc(N2CCOCC2)nc(N2CCOCC2)n1)c1ccc([N+](=O)[O-])cc1", "total fluorescence change, positive = fluorescent": "19.9% [at 11.6 µM]"}
{"smiles": "C/C(=C\\C(=O)c1ccccc1)Nc1ccc(O)cc1", "total fluorescence change, positive = fluorescent": "10.3% [at 11.6 µM]"}
{"smiles": "O=C(NNc1cc(N2CCOCC2)nc(N2CCOCC2)n1)c1ccc(Cl)c(Cl)c1", "Potency": "inactive"}
{"smiles": "Nc1cccnc1Sc1cc(Cl)c(Cl)cc1Cl", "Potency": "inactive"}
{"smiles": "O=C(O)[C@H]1CN(CCCP(=O)(O)O)CCN1", "Potency": "inactive"}
{"smiles": "CC(NC(=O)Nc1ccc(O)cc1)(C(F)(F)F)C(F)(F)F", "total fluorescence change, positive = fluorescent": "8.06% [at 11.6 µM]"}
{"smiles": "CCOc1ccc(C2=Cc3cc(OC)c(OC)cc3C(=C(Cl)Cl)O2)cc1", "Potency": "inactive"}
{"smiles": "COC(=O)/C(=C/Nc1ccc(O)cc1)[N+](=O)[O-]", "total fluorescence change, positive = fluorescent": "0.349% [at 5.76 µM]"}
{"smiles": "COc1ccc2c(c1)-c1nc(/N=C/c3c(O)ccc4ccccc34)sc1CC2", "total fluorescence change, positive = fluorescent": "29.6% [at 5.76 µM]"}
{"smiles": "CC1=NN(Cc2ccccc2)C(=O)C1", "Potency": "inactive"}
{"smiles": "Cc1ccccc1Nc1cc2ccccc2c(=O)[nH]1", "Potency": "25.1 µM [fluorescent] (active) and 44.7 µM [fluorescent] (active)"}
{"smiles": "Cc1ccc(-c2nc(S(=O)(=O)c3ccc(F)cc3)c(SCC(=O)NCC3CCCO3)o2)cc1", "note": "(stereo not given)", "Potency": "inactive"}
{"smiles": "O=C(Nc1nc2ccc(Cl)cc2s1)c1ccc(N2CCCCC2)c([N+](=O)[O-])c1", "Potency": "inactive"}
{"smiles": "Cc1nc2ccccc2n2c(O)c(CC(=O)O)cc12", "Potency": "12.6 µM [fluorescent] (active)"}
{"smiles": "O=C1CCCC(O)=C1N=Nc1cccc(S(=O)(=O)N2CCOCC2)c1", "Potency": "inactive"}
{"smiles": "COc1ccc(CN2C(=O)Cc3c2nc(N)c2c(N)nc(N4CCCCC4)c(C#N)c32)cc1", "Potency": "inactive"}
{"smiles": "O=C1CNC(=S)N1c1nc(-c2ccccc2)cs1", "total fluorescence change, positive = fluorescent": "7.24% [at 0.0112 µM]"}
{"smiles": "COn1c2c(c3c4nonc4ccc31)CCCC2", "Potency": "inactive"}
{"smiles": "CCCCOc1ccc(C(=O)CCN2CCOCC2)cc1", "Potency": "inactive"}
{"smiles": "CCOc1ccc(NC(=O)C(c2ccccn2)N(C(=O)CCl)c2ccc(F)cc2)cc1", "note": "(stereo not given)", "total fluorescence change, positive = fluorescent": "17.5% [at 5.76 µM]"}
{"smiles": "O=c1[nH]c(Nc2ccccc2)cc2ccccc12", "Potency": "35.5 µM [fluorescent] (active)"}
{"smiles": "Cc1cccc(S(=O)(=O)c2cn(Cc3ccccc3)c3cc(N4CCC(C)CC4)c(F)cc3c2=O)c1", "Potency": "inactive"}
{"smiles": "CCOC(=O)c1cnc2nc(NCc3ccc(OC)c(OC)c3)[nH]n2c1=O", "Potency": "inactive"}
{"smiles": "CCN(C(=O)C1CCCN(c2ncnc3onc(-c4ccc(F)cc4)c23)C1)c1ccccc1", "note": "(stereo not given)", "Potency": "inactive"}
{"smiles": "Nc1cnccc1C(=O)O", "Potency": "inactive"}
{"smiles": "C=CCNC(=O)/C(C#N)=C\\c1cc(Cl)c(OCC)c(OC)c1", "Potency": "inactive"}
{"smiles": "CCOc1cc(C(c2c(C)[nH][nH]c2=O)c2c(C)[nH][nH]c2=O)ccc1OS(=O)(=O)c1ccc(C)cc1", "Potency": "inactive"}
{"smiles": "Cc1cc(C)cc(OCC(=O)NCCc2nc3ccccc3[nH]2)c1", "Potency": "inactive"}
{"smiles": "Cc1ccc2c(CC(=O)Nc3c(C(=O)c4ccc(F)cc4)oc4ccccc34)coc2c1C", "Potency": "inactive"}
{"smiles": "COc1ccc(C(=O)/C=C/Nc2ccc(S(=O)(=O)Nc3ncccn3)cc2)cc1", "total fluorescence change, positive = fluorescent": "8.87% [at 0.0112 µM]"}
{"smiles": "Nc1cc(-c2ccccc2)c[nH]c1=O", "Potency": "39.8 µM [fluorescent] (active)"}
{"smiles": "COc1cc(NCCCC(C)N)c2ncccc2c1", "note": "(stereo not given)", "total fluorescence change, positive = fluorescent": "-9.55% [at 11.6 µM]"}
{"smiles": "Nc1cc(-c2ccncc2)c[nH]c1=O", "Potency": "inactive"}
{"smiles": "Cn1c(CCN2CCCCC2)nc2cc(NS(=O)(=O)c3ccc(Cl)cc3)ccc21", "total fluorescence change, positive = fluorescent": "13% [at 0.0112 µM]"}
{"smiles": "Cn1cc[nH]c1=S", "Potency": "inactive"}
{"smiles": "Cn1c(=O)[nH]c2nnc(-c3ccc(Cl)c(Cl)c3)nc2c1=O", "Potency": "inactive"}
